Experimental findings from ChEMBL document CHEMBL3988442, “University of Dundee, Small-Polar-MMV Screening Library” (2021) are described below.

Hit rate of the full screen: of about 66,000 compounds, about 960 (1.5%) showed an effect of 50% or more. Many of the other results were omitted from the sample, so strong results are more common in it than they were.

For this assay, the system named is Trypanosoma brucei. The assay is described as follows: Trypanosoma brucei 72 hour study. It counts as functional, organism-based. Further details: scale not given: in the data most compounds retested in dose-response had high values.

Regarding `COc1ccc(CC(=O)N2CC(=O)NCC(C)(C)C2)cc1`, the “Percent Effect” value (30.3 µM, […]) is reported as -15.32%.

Turning to `O=C(NC[C@@H]1C[C@@H]2CN(C(=O)CO)C[C@H]2O1)c1ccsc1`, for the setting “30.3 µM, […]”, the “Percent Effect” value is reported as -12.73%.

Turning to `Cc1nn(C)c(C)c1S(=O)(=O)N1CC[C@@H]2O[C@@H](C)C[C@H]2C1.O=C(O)C(F)(F)F`, under “30.3 µM, […]”, the “Percent Effect” value is 5.348%. On to `CN(C)CCN1C(=O)CCC12CCCN(C(=O)C1CC=CC1)CC2.O=C(O)C(F)(F)F` (stereo not drawn), for which, for the setting “30.3 µM, […]”, the “Percent Effect” value was 14.28%.

In the case of `Cc1ccc(OCC2CCCN(c3nc(CO)cs3)C2)cc1` (stereo not drawn), the “Percent Effect” value (30 µM, 30.03 µM) worked out at 49.4%.

For the compound `COc1ccc(OCC2CCCN(c3nc(CO)cs3)C2)cc1` (stereo not drawn), the “Percent Effect” value (30 µM, 30.03 µM) is 85.11%. On the same count and under the same terms, the result for `OCc1csc(N2CCCC(COc3cccc(F)c3)C2)n1` (stereo not drawn) reads -13.56%. Regarding `CCc1c(C)nc2cc(-c3nccn3C)nn2c1N1CCCC(CO)C1` (stereo not drawn), the “Percent Effect” value (30.3 µM, […]) turned out to be 50.14%. On to `Cc1nc2cc(-c3nccn3C)nn2c(N2CCCC(O)C2)c1C.Cl` (stereo not drawn), for which the “Percent Effect” value (30.3 µM, […]) was -11.86%. The same measure, in the same setting: then `Cc1nc2cc(-c3nccn3C)nn2c(N2CCCC(CO)C2)c1C` (stereo not drawn), with 21.68%. On to `Cc1ccc(CN2CCOC3(COCCN(CCN(C)C)C3)C2)o1.O=C(O)C(F)(F)F.O=C(O)C(F)(F)F.O=C(O)C(F)(F)F` (stereo not drawn), for which the “Percent Effect” value (30 µM, 30.03 µM) worked out at 20.44%. For the compound `OC(CNC1CCOCC1)c1cccc(OCc2ccccc2)c1` (stereo not drawn), the “Percent Effect” value (30 µM, 30.03 µM) is listed as -36.97%. Same read-out and setting: then `OC(CNC1CCSCC1)c1cccc(OCc2ccccc2)c1` (stereo not drawn), with -20.69%; and `CN1CCC(NCC(O)c2cccc(OCc3ccccc3)c2)CC1` (stereo not drawn), with 101.3%. Regarding `Cl.c1cc(NCc2ccncc2)nc(C2CCCN2)c1` (stereo not drawn), the “Percent Effect” value (30.3 µM, […]) is recorded as 7.613%.

Turning to `CC(C)(C)c1ccc(-n2ncc3c2CCCC3N)cc1` (stereo not drawn), where the note is “30 µM, 30.03 µM”, the “Percent Effect” value is 97.82%. In the case of `Cc1cc(C)cc(-n2ncc3c2CCCC3N)c1` (stereo not drawn), the “Percent Effect” value (30 µM, 30.03 µM) was -36.85%. For `Cc1ccc(-n2ncc3c2CCCC3N)cc1C` (stereo not drawn), the “Percent Effect” value (30 µM, 30.03 µM) is -37.31%. Consider `CN(C)C(=O)C1CCN(C2CCN(CC3CC3)CC2)CC1.O=C(O)C(F)(F)F.O=C(O)C(F)(F)F`, for which the “Percent Effect” value (30.3 µM, […]) was -10.13%. Turning to `CCc1nc(C2CCCN2C(=O)c2ccc3c(c2)nnn3C)no1` (stereo not drawn), the “Percent Effect” value runs as follows: (10 µM) -25.38%; (30.3 µM, […]) -22.91%.

On to `c1ccc(-c2nc(CN3CCCC3Cn3cncn3)no2)cc1` (stereo not drawn), for which the “Percent Effect” value (30.3 µM, […]) amounted to 6.98%. Turning to `CCN(CC)C(=O)C1CCN(c2ccc(Cl)cc2C#N)CC1`, the “Percent Effect” value (30.3 µM, […]) was -5.722%. Still for that read-out and setting: then `CC1CCN(C(=O)C2CCN(c3ccc(Cl)cc3C#N)CC2)CC1`, with 28.97%; and `N#Cc1cc(Cl)ccc1N1CCN(C(=O)C2CCC2)CC1`, with 81.04%. `O=C(O)C(F)(F)F.O=C(c1cccnc1)N1CCC2(CC1)COCCN(c1ncccn1)C2`: the “Percent Effect” value (30 µM, 30.03 µM) was -13.17%. Same read-out and setting: the result for `COc1ccc(N2Cc3nc(N)ncc3C2=O)cc1Cl` reads -4.562%; that for `Cc1cc(S(=O)(=O)NCC(C)(C)N)c(F)cc1F.Cl`, -16.3%. Still for that read-out and setting: then `CC(C)CNc1nc2c(cc1C(=O)NCC1CC1)CCNCC2`, with 100.1%; and `CNC(=O)c1cc2c(nc1NCC1CC1)CCNCC2`, with -38.29%; and `CC(C)Nc1nc2c(cc1C(=O)NCC1CC1)CCNCC2.O=C(O)C(F)(F)F.O=C(O)C(F)(F)F`, with -26.83%. As to `O=C(O)C(F)(F)F.O=C1CCCN1Cc1nnc2n1CCN(Cc1ccccn1)CC2`, the “Percent Effect” value (30.3 µM, […]) is on record as -8.188%. Regarding `Cc1cc(C[C@@H]2CCC[C@H]2NCc2c[nH]nc2-c2ccccc2)on1.O=C(O)CC(O)(CC(=O)O)C(=O)O`, the “Percent Effect” value (30.3 µM, […]) worked out at 19.9%. On the same count and under the same terms, the result for `CNC(=O)c1cc2c(nc1NCC(C)C)CCN(C)CC2.O=C(O)C(F)(F)F.O=C(O)C(F)(F)F` reads -104.3%; that for `CNC(=O)c1cc2c(nc1NCC(C)C)CCN(c1ncccn1)CC2.O=C(O)C(F)(F)F`, 98.85%. For `CNC(=O)c1cc2c(nc1NCC(C)C)CCN(c1ccncn1)CC2.O=C(O)C(F)(F)F`, where the note is “30 µM, 30.03 µM”, the “Percent Effect” value is given as -20.72%. Same read-out and setting: then `O=C(CSc1ccc2c(c1)OCCO2)NS(=O)(=O)c1cc(F)ccc1F`, with 61.54%; and `O=C(CSc1ccc2c(c1)OCCO2)NS(=O)(=O)c1ccccc1F`, with -24.23%; and `O=C(CSc1ccc(F)c(F)c1)NS(=O)(=O)c1ccc2c(c1)OCCO2`, with -8.026%. In the case of `CN1C(=O)CC(c2ccccc2)C12CCN(CC1CCOCC1)CC2.O=C(O)C(F)(F)F` (stereo not drawn), the “Percent Effect” value (30.3 µM, […]) was -3.358%. As to `COCCN1CCCn2c(nc(Cn3cncn3)cc2=O)C1.O=C(O)C(F)(F)F`, the “Percent Effect” value (30 µM, 30.03 µM) worked out at 64.46%. Take `O=C(O)C(F)(F)F.O=c1cc(Cn2cncn2)nc2n1CCCN(Cc1ccc(F)cc1)C2`: for the setting “30 µM, 30.03 µM”, the “Percent Effect” value is recorded as 27.77%.

Take `O=C(O)C(F)(F)F.O=C(O)C(F)(F)F.O=c1cc(Cn2cncn2)nc2n1CCCN(CCN1CCCC1)C2`: the “Percent Effect” value (30 µM, 30.03 µM) amounted to 14.15%.

Turning to `O=C(O)C(F)(F)F.c1cnc(NCc2nnn3c2CN(CC2CC2)CCC3)nc1`, where the note is “30.3 µM, […]”, the “Percent Effect” value was -52.08%. Consider `Cc1nn(C)c(N(C)C)c1CNC1CCc2cc(F)ccc21.Cl` (stereo not drawn), for which the “Percent Effect” value (10 µM) is recorded as -39.72%. On to `Cc1ccc(C(=O)N2CCc3ncc(Cn4cccn4)n3CC2)cn1`, for which the “Percent Effect” value (30.3 µM, […]) is listed as -7.438%.

Regarding `Cn1cccc1C(=O)N1CCc2ncc(Cn3cccn3)n2CC1`, where the note is “30 µM, 30.03 µM”, the “Percent Effect” value stood at 59.24%. Regarding `O=C(c1ccoc1)N1CCc2ncc(Cn3cccn3)n2CC1`, the “Percent Effect” value (30.3 µM, […]) is -11.59%. Still for that read-out and setting: the result for `CS(=O)(=O)NCc1cncc2c1CCN(C(=O)c1cccnc1)C2.Cl.Cl` reads -7.257%.

As to `COCC1CN(Cc2ccoc2)Cc2nnn(C)c21.O=C(O)C(F)(F)F` (stereo not drawn), the “Percent Effect” value (30 µM, 30.03 µM) was -46.26%.

Regarding `CCc1c(C)nc2cc(C3CCN(CCc4ccccc4)C3)nn2c1O` (stereo not drawn), the “Percent Effect” value (30.3 µM, […]) is listed as 58.63%.

For the compound `CCc1c(C)nc2cc(C3CCN(Cc4cccnc4)C3)nn2c1O` (stereo not drawn), the “Percent Effect” value (30.3 µM, […]) stood at 7.415%. On the same count and under the same terms, the result for `CCc1c(C)nc2cc(C3CCN(Cc4cccc(F)c4)C3)nn2c1O` (stereo not drawn) reads 27.1%.
